# Assay results from the supplement of paper PMC10849652.
# Targets with a hit are over-represented here; the source holds about 8,800 in all. About 0.5% of all pairs of compound and target were hits. Unmarked numbers belong to inactive results.
# Columns and labels:
# Assay in all cases: log2 fold change, soluble protein after heating vs DMSO (PISA); higher = thermal stabilisation; K562 lysate, 10 uM; active = over 0.2 and 3.5 SD of the protein, either way, in both replicates (recomputed)
# lapatinib = compound: CS(=O)(=O)CCNCc1ccc(-c2ccc3ncnc(Nc4ccc(OCc5cccc(F)c5)c(Cl)c4)c3c2)o1 [lapatinib]
# In short: (§1)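 Pellets of K562 cells were dounce-homogenised in PBS pH 7.4 with 1 mM MgCl2, and the crude extract was held at 1 mg/mL protein for a 30 min treatment with 10 μM compound. Aliquots were heated for 3 min over 48°C-58°C and pooled before NP-40 was added to 0.5% at 4°C. The supernatant from 21,000xg for 90 min was quantified by TMTpro 16plex LC-MS/MS with channel sums equalised. Values are reported from duplicates as log-two fold change in thermal stability relative to solvent controls.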
# pictilisib = compound: CS(=O)(=O)N1CCN(Cc2cc3nc(-c4cccc5[nH]ncc45)nc(N4CCOCC4)c3s2)CC1 [pictilisib]
# In short: as §1
# crizotinib = compound: C[C@@H](Oc1cc(-c2cnn(C3CCNCC3)c2)cnc1N)c1c(Cl)ccc(F)c1Cl [crizotinib]
# In short: as §1
# [1] = compound: C[C@H](C1=CC=C(C=C1)C(=O)NC2=C3C=CNC3=NC=C2)N
# In short: as §1
# duvelisib = compound: C[C@H](Nc1ncnc2nc[nH]c12)c1cc2cccc(Cl)c2c(=O)n1-c1ccccc1 [duvelisib]
# In short: as §1
# gandotinib = compound: Cc1cc(Nc2cc(CN3CCOCC3)c3nc(C)c(Cc4ccc(Cl)cc4F)n3n2)n[nH]1 [gandotinib]
# In short: as §1
# tozasertib = compound: Cc1cc(Nc2cc(N3CCN(C)CC3)nc(Sc3ccc(NC(=O)C4CC4)cc3)n2)n[nH]1 [tozasertib]
# In short: as §1
# doramapimod = compound: Cc1ccc(-n2nc(C(C)(C)C)cc2NC(=O)Nc2ccc(OCCN3CCOCC3)c3ccccc23)cc1 [doramapimod]
# In short: as §1
# bafetinib = compound: Cc1ccc(NC(=O)c2ccc(CN3CC[C@H](N(C)C)C3)c(C(F)(F)F)c2)cc1Nc1nccc(-c2cncnc2)n1 [bafetinib]
# In short: as §1
# [2] = compound: Cc1cccc(CC(=O)N2CCc3c2ccc(-c2cn(C)c4ncnc(N)c24)c3F)n1
# In short: as §1
# nilotinib = compound: Cc1cn(-c2cc(NC(=O)c3ccc(C)c(Nc4nccc(-c5cccnc5)n4)c3)cc(C(F)(F)F)c2)cn1 [nilotinib]
# In short: as §1
# [3] = compound: Cc1nc(Nc2n[nH]c3c2CN(C(=O)N[C@H](CN(C)C)c2ccccc2)C3(C)C)c2sccc2n1
# In short: as §1
# dasatinib = compound: Cc1nc(Nc2ncc(C(=O)Nc3c(C)cccc3Cl)s2)cc(N2CCN(CCO)CC2)n1 [dasatinib]
# In short: as §1
# [4] = compound: Cc1ncc(-c2ccnc(Nc3ccc(S(C)(=O)=O)cc3)n2)n1C(C)C
# In short: as §1
# [5] = compound: Cn1cc(-c2ccc3c(c2)CCN3C(=O)Cc2cccc(C(F)(F)F)c2)c2c(N)ncnc21
# In short: as §1
# quisinostat = compound: Cn1cc(CNCC2CCN(c3ncc(C(=O)NO)cn3)CC2)c2ccccc21 [quisinostat]
# In short: as §1
# tipifarnib = compound: Cn1cncc1[C@@](N)(c1ccc(Cl)cc1)c1ccc2c(c1)c(-c1cccc(Cl)c1)cc(=O)n2C [tipifarnib]
# In short: as §1
# [6] = compound: NC(=O)Nc1cc(-c2cccc(F)c2)sc1C(=O)N[C@H]1CCCNC1
# In short: as §1
# [7] = compound: NC(=O)c1cnc(N[C@@H]2CCCC[C@@H]2N)nc1Nc1cccc(-n2nccn2)c1
# In short: as §1
# [8] = compound: NC1(c2ccc(-c3nc4ccn5c(=O)[nH]nc5c4cc3-c3ccccc3)cc2)CCC1
# In short: as §1
# Sequence of UniProt Q16563 (Q16563 whole entry, looked up): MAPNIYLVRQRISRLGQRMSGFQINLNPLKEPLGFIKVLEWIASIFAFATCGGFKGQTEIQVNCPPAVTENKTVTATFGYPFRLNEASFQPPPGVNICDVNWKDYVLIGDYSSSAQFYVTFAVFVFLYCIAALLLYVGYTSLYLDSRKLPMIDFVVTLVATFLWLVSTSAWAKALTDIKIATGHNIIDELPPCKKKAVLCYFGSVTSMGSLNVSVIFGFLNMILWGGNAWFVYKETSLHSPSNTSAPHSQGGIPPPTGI
# Sequence of UniProt Q13573 (Q13573 whole entry, looked up): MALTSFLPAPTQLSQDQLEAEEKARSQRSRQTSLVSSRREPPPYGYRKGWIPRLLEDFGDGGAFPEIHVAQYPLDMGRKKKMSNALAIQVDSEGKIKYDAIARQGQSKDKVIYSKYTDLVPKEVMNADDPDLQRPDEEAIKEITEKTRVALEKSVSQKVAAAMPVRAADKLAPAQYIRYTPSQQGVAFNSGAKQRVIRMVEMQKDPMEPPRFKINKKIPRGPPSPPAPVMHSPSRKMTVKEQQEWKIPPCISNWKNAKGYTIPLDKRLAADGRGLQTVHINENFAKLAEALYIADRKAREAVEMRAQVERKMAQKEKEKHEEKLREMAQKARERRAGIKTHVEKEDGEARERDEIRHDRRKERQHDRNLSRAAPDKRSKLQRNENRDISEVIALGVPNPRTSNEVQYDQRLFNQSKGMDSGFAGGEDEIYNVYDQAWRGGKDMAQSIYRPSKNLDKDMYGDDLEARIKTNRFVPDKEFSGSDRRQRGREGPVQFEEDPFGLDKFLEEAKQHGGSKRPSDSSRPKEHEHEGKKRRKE
# Sequence of UniProt Q92540 (Q92540 whole entry, looked up): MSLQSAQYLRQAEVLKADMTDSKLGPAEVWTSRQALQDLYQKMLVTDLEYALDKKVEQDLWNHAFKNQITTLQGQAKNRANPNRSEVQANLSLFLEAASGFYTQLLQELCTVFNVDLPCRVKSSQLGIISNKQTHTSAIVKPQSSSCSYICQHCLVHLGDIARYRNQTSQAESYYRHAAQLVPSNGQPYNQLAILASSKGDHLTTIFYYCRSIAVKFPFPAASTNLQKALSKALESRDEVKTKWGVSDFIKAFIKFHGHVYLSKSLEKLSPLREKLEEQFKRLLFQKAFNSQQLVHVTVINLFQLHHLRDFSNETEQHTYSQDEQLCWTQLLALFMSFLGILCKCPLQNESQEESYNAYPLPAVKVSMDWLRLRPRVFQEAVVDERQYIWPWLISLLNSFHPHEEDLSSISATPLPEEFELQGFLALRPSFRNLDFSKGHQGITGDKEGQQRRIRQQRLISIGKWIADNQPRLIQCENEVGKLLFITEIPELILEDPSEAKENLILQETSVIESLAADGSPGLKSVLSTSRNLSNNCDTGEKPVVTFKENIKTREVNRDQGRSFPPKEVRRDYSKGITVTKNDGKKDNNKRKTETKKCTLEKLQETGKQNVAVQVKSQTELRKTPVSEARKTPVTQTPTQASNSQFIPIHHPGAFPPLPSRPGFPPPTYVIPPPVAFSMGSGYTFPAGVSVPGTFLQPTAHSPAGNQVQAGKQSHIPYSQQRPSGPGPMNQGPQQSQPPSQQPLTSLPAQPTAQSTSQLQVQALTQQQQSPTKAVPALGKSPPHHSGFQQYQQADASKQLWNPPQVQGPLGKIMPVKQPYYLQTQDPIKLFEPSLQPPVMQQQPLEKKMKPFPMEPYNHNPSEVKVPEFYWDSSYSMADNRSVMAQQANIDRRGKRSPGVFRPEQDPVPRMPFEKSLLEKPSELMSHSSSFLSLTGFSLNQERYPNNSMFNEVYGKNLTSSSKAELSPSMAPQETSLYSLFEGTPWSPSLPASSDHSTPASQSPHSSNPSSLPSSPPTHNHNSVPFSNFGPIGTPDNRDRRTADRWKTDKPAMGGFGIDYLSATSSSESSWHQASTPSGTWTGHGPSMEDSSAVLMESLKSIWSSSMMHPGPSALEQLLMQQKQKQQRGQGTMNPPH
# Sequence of UniProt Q9BVQ7 (Q9BVQ7 whole entry, looked up): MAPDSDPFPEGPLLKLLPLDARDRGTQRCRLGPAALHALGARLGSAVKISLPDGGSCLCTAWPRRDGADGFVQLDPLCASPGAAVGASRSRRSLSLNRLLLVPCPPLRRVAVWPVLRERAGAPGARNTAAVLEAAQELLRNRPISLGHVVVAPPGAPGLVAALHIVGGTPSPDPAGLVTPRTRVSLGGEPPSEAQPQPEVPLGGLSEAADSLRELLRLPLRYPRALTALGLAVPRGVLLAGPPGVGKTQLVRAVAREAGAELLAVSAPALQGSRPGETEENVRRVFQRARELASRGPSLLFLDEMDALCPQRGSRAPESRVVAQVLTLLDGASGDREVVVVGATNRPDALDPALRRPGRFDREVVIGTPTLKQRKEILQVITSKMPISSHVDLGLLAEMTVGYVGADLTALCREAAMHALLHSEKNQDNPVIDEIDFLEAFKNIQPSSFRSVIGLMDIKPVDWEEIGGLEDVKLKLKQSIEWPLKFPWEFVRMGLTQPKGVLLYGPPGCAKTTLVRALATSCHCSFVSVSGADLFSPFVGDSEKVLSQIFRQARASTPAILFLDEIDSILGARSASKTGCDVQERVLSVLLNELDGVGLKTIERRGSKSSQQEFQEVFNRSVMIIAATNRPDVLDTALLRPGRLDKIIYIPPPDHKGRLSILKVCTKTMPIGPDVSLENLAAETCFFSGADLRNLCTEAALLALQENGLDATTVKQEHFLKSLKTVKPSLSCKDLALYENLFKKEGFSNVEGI
# Sequence of UniProt O95793 (O95793 whole entry, looked up): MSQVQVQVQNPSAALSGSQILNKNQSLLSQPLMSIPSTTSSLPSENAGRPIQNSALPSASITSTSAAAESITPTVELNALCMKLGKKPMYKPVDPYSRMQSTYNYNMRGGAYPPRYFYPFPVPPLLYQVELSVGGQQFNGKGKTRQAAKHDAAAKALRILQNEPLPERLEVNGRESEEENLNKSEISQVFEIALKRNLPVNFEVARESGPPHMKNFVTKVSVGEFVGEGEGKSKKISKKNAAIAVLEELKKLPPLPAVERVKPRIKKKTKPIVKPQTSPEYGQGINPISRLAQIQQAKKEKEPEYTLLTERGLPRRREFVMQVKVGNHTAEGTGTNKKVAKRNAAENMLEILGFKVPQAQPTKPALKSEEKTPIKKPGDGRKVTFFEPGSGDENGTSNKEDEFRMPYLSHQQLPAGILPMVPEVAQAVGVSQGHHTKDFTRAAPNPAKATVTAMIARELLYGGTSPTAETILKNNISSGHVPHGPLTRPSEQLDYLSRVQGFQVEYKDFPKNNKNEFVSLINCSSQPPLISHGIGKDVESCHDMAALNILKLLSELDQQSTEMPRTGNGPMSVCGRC
# Sequence of UniProt O95926 (O95926 whole entry, looked up): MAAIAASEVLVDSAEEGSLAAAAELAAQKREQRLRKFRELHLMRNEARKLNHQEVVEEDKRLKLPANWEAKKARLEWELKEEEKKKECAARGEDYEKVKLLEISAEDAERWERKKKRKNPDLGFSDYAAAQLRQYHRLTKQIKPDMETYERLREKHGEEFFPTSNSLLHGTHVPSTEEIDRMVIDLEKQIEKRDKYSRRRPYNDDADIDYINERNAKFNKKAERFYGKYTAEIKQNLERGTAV
# Sequence of UniProt Q96BD8 (Q96BD8 whole entry, looked up): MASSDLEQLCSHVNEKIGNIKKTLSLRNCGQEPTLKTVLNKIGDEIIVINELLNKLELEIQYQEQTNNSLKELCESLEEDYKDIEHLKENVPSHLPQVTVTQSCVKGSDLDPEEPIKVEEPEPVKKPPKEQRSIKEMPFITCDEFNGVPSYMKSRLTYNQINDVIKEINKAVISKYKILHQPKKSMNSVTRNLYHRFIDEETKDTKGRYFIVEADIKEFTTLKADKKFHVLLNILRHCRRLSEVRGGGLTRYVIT
# Sequence of UniProt Q08AE8 (Q08AE8 whole entry, looked up): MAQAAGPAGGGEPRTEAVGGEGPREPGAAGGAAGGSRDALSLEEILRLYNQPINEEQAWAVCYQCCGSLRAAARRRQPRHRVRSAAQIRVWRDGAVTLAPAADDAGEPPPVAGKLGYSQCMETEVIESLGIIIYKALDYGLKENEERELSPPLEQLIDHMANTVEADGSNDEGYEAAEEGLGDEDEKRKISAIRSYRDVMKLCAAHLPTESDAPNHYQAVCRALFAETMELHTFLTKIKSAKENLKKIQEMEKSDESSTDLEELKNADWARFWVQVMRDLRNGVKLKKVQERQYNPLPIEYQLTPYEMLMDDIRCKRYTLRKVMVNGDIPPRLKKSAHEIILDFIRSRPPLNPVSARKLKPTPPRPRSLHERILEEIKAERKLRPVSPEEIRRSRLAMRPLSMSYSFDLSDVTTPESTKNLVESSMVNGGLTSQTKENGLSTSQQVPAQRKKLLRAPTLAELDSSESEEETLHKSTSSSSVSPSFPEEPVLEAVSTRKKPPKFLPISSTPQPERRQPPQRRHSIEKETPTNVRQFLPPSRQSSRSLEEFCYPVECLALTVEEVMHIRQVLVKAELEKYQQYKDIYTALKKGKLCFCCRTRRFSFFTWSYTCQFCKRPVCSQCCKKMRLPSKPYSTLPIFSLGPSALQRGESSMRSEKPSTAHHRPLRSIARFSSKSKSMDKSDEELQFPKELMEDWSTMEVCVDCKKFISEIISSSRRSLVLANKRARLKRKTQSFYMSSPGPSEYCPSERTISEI
# Sequence of UniProt Q9NYA1 (Q9NYA1 whole entry, looked up): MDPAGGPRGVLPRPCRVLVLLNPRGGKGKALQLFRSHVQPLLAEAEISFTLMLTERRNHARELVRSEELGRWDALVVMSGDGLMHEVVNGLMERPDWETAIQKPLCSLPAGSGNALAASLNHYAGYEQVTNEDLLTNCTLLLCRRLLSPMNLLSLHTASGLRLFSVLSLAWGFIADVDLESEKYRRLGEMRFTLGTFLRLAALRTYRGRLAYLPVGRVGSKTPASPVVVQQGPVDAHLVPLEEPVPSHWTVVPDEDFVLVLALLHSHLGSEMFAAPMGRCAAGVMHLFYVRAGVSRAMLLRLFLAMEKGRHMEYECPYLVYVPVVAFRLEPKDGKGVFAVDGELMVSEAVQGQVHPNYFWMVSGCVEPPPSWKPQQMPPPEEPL
# Sequence of UniProt Q8NHG7 (Q8NHG7 whole entry, looked up): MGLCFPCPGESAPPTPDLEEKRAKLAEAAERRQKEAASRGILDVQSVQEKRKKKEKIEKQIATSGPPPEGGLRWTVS
Target,log2 fold change (lapatinib),log2 fold change (pictilisib),log2 fold change (crizotinib),log2 fold change [1],log2 fold change (duvelisib),log2 fold change (gandotinib),log2 fold change (tozasertib),log2 fold change (doramapimod),log2 fold change (bafetinib),log2 fold change [2],log2 fold change (nilotinib),log2 fold change [3],log2 fold change (dasatinib),log2 fold change [4],log2 fold change [5],log2 fold change (quisinostat),log2 fold change (tipifarnib),log2 fold change [6],log2 fold change [7],log2 fold change [8]
SMG6 (UniProt Q86US8),0.009,-0.032,0.028,-0.097,-0.1,0.025,-0.096,0.051,-0.049,0.039,-0.067,0.028,0.048,0.079,0.082,-0.05,-0.065,0.028,0.065,0.011
STK38 (UniProt Q15208),-0.024,0.061,0.001,0.017,0.017,0.159,0.029,-0.001,-0.104,-0.071,-0.009,0.858 (active),-0.003,0.078,0.064,-0.14,-0.029,0.563 (active),0.054,0.036
STAU1 (UniProt O95793),-0.018,0.03,0.005,0.27 (active),0.019,-0.086,0.014,0.056,-0.089,-0.062,-0.008,-0.024,-0.004,-0.002,0.007,0.003,-0.009,0.037,0.001,0.005
SNW1 (UniProt Q13573),0.019,-0.002,0.002,0.155,-0.018,-0.037,-0.01,-0.002,-0.002,-0.007,0.002,-0.009,0.024,-0.036,-0.015,0.012,0.009,-0.016,-0.01,-0.01
SMG7 (UniProt Q92540),0.101,0.1,0.043,-0.035,0.026,-0.018,0.026,-0.257 (active),-0.008,0.022,0.001,-0.034,0.003,-0.058,0.03,0.062,-0.072,0.054,-0.067,0.04
SVIP (UniProt Q8NHG7),0.005,-0.03,-0.037,0.027,-0.013,0.01,0.037,0.021,-0.008,0.032,-0.006,0,-0.066,0.089,-0.013,0.034,0.004,-0.095,-0.012,-0.004
SYPL1 (UniProt Q16563),0.015,-0.025,-0.001,-0.376 (active),0.004,0.16,-0.028,-0.009,-0.034,0.163,-0.005,-0.006,0.013,0.025,-0.014,-0.075,0.034,-0.002,-0.013,-0.044
SMAD9 (UniProt O15198),-0.056,-0.036,-0.027,-0.047,0.091,0.077,0.091,0.024,0.014,-0.019,0.066,0.054,0.062,-0.028,-0.038,-0.036,-0.021,0.016,0.02,-0.065
SPATA5L1 (UniProt Q9BVQ7),-0.017,0.011,-0.107,0.016,0.001,-0.076,0.013,-0.035,-0.001,0.049,-0.012,-0.003,-0.115,0.016,0.093,-0.059,0.028,0.047,0.039,-0.092
SLC25A38 (UniProt Q96DW6),-0.093,-0.026,-0.044,-0.072,0.173,-0.055,0.391 (active),-0.024,-0.025,0.112,-0.097,-0.142,0.015,-0.171,0.15,-0.068,-0.061,-0.019,-0.138,0.06
SPHK1 isoform 2 (UniProt Q9NYA1),-0.039,0.001,-0.018,-0.028,0.013,0.033,0.122,0.073,-0.007,-0.041,0.03,-0.034,-0.007,-0.071,0.025,0.084,-0.058,-0.028,-0.005,0.052
SKA1 (UniProt Q96BD8),0.001,0.043,0.009,-0.032,0.042,0.001,0.086,0.037,-0.029,0.024,-0.095,0.052,-0.034,0.023,-0.032,-0.104,0.039,0.038,-0.042,0.014
"SNX6, A0A0A0MRI2",-0.008,0.018,-0.062,0.2,0.003,-0.134,0.022,-0.012,-0.04,-0.088,-0.021,0.009,0.003,0.03,0.027,-0.003,0.007,-0.015,0.016,0.016
SPIRE1 (UniProt Q08AE8),-0.019,0.012,-0.072,-0.281 (active),-0.021,0.128,-0.023,0.151,-0.031,0.134,0.064,0.011,0.037,-0.03,0.025,-0.186,0.055,-0.032,0.042,-0.01
SYF2 (UniProt O95926),0.026,0.003,-0.008,-0.023,-0.144,0.055,-0.066,0.04,-0.026,-0.016,-0.023,0,-0.036,0.005,0.003,-0.008,0.046,-0.016,0.04,-0.106
SPATS2 (UniProt Q86XZ4),0.027,-0.119,0.09,-0.016,0.048,0.145,-0.062,-0.126,-0.206,-0.164,-0.069,0.042,-0.073,0.074,-0.03,0.144,0.013,-0.107,-0.005,-0.013
